Experimental data as given in the supplement of paper PMC11732987, “Enantioselective OTUD7B fragment discovery through chemoproteomics screening and high-throughput optimisation” (Communications Chemistry, 2025).

Assays:
Test in all cases: log2 ratio of Biotin-Ahx-Ub-VS probe labelling (fragment/DMSO); higher = less target engagement (more negative = stronger competition), active = hit call of the paper (q ≤ 0.05, log2 ratio ≤ -1)
Conditions in all cases: compound concentration: 200 uM; treatment time: 3 h
USP34 = USP34 (UniProt Q70CQ2)
Method in brief: (§1)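 Triplicate samples of HEK293T lysate, 495 µg each, received fragment at 200 µM or vehicle for 3 h, followed by Biotin-Ahx-Ub-VS (0.5 µM final) for 1 h. After NeutrAvidin enrichment of labelled DUBs and LysC/trypsin digestion, peptides were run by diaPASEF LC-MS/MS. The values are average log2 fragment/vehicle ratios from global-median-normalised Spectronaut label-free quantities, tested by unpaired t-test on proteins having ≥2 unique peptides.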

USP36 = molecular target: T1, USP36 (UniProt Q9P275)
T1 sequence (whole entry): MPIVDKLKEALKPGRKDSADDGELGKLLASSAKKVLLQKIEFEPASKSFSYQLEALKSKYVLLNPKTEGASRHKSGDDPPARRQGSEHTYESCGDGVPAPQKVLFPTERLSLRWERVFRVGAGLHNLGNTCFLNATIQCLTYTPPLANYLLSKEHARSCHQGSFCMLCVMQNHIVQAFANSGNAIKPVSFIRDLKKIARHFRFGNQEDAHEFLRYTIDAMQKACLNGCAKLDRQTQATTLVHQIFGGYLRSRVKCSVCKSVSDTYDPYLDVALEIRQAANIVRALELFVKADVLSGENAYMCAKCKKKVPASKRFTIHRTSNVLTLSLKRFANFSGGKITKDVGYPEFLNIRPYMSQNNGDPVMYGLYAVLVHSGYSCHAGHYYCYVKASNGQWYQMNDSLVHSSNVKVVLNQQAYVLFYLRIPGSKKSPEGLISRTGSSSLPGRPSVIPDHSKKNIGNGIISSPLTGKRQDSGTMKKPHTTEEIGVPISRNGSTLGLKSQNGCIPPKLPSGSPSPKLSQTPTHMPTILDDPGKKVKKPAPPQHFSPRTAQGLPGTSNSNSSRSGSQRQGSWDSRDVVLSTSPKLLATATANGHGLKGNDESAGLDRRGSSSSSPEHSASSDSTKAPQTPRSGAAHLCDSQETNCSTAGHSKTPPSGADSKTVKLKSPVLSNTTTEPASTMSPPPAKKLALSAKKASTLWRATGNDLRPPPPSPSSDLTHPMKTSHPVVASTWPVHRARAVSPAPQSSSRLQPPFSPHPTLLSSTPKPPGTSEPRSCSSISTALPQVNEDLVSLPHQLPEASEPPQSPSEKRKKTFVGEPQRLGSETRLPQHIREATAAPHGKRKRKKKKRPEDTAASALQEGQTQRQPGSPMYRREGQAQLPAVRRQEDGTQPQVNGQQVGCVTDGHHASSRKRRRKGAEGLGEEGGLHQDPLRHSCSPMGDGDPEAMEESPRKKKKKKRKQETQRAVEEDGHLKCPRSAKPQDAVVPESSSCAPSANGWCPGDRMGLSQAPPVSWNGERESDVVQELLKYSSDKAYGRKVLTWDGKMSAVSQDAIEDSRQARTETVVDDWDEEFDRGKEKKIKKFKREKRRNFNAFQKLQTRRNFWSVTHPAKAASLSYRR
Method in brief: as §1

USP38 = molecular target: T2, USP38 (UniProt Q8NB14)
T2 sequence (whole entry): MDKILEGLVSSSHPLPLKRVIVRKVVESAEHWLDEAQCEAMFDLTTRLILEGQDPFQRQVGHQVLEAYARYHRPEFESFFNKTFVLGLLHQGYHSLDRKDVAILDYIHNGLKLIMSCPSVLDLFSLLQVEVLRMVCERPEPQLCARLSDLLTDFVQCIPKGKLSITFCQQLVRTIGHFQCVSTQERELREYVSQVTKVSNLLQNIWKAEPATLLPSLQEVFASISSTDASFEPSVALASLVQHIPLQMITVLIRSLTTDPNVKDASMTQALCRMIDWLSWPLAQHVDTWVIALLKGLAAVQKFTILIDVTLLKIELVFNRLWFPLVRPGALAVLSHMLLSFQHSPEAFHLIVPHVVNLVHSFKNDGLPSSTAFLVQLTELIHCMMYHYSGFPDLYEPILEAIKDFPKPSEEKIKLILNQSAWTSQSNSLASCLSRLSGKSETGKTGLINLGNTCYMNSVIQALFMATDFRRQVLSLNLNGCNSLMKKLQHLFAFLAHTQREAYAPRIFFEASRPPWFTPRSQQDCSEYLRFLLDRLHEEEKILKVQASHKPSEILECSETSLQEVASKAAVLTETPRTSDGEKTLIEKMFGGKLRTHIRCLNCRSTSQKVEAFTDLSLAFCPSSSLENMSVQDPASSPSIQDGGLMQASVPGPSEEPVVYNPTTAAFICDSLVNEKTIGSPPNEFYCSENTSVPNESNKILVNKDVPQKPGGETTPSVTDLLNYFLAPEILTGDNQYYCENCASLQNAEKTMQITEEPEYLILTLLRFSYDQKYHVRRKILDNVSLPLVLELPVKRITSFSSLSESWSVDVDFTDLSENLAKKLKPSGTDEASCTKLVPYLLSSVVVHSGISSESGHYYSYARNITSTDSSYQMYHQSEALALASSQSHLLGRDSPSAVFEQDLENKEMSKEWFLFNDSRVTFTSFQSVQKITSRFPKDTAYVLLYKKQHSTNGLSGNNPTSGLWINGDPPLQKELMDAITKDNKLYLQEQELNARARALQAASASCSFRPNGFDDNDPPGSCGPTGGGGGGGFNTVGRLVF
Method in brief: as §1

USP39 = molecular target: T3, USP39 (UniProt Q53GS9)
T3 sequence (whole entry): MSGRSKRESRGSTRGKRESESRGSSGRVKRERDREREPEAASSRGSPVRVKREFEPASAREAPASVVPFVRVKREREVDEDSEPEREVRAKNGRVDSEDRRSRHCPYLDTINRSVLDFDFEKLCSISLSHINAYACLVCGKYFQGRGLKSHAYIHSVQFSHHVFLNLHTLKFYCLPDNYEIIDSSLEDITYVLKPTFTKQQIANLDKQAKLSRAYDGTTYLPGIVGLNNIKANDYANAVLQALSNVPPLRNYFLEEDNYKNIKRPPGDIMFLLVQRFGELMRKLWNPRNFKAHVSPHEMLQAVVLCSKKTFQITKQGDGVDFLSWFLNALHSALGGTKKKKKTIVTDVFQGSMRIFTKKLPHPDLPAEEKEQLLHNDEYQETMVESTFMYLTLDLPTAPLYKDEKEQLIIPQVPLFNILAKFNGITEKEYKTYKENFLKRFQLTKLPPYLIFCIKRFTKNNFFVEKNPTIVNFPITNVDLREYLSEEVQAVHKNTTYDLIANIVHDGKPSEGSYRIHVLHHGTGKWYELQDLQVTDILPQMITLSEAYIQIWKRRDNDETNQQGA
Method in brief: as §1

USP4 = molecular target: T4, USP4 (UniProt Q13107)
T4 sequence (whole entry): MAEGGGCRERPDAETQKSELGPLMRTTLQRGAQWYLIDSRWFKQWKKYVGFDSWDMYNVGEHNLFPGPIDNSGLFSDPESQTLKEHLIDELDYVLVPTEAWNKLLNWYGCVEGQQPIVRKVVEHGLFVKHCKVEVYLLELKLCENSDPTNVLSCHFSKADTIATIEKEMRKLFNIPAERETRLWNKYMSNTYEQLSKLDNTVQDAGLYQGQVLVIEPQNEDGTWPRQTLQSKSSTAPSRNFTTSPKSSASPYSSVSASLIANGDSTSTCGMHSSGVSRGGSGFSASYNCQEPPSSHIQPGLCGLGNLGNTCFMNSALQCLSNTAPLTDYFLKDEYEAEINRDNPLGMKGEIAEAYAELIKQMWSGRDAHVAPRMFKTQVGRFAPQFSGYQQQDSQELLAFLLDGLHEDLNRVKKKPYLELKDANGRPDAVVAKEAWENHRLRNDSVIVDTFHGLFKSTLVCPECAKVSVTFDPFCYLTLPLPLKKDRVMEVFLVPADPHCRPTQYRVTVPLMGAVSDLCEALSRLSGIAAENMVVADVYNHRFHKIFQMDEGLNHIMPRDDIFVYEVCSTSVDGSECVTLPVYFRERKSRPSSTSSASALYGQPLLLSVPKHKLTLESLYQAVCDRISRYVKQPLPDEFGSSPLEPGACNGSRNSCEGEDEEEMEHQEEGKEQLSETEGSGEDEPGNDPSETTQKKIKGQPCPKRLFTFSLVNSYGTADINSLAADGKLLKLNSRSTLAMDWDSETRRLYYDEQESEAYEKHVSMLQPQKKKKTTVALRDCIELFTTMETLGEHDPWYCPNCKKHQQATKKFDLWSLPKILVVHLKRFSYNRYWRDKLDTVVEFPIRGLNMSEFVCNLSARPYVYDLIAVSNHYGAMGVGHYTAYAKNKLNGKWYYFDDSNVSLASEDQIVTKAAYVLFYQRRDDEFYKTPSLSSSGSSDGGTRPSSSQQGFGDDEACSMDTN
Method in brief: as §1

Measured: log2 ratio of Biotin-Ahx-Ub-VS probe labelling

Chain of USP34 (Q70CQ2 whole entry, the tested form may be a part): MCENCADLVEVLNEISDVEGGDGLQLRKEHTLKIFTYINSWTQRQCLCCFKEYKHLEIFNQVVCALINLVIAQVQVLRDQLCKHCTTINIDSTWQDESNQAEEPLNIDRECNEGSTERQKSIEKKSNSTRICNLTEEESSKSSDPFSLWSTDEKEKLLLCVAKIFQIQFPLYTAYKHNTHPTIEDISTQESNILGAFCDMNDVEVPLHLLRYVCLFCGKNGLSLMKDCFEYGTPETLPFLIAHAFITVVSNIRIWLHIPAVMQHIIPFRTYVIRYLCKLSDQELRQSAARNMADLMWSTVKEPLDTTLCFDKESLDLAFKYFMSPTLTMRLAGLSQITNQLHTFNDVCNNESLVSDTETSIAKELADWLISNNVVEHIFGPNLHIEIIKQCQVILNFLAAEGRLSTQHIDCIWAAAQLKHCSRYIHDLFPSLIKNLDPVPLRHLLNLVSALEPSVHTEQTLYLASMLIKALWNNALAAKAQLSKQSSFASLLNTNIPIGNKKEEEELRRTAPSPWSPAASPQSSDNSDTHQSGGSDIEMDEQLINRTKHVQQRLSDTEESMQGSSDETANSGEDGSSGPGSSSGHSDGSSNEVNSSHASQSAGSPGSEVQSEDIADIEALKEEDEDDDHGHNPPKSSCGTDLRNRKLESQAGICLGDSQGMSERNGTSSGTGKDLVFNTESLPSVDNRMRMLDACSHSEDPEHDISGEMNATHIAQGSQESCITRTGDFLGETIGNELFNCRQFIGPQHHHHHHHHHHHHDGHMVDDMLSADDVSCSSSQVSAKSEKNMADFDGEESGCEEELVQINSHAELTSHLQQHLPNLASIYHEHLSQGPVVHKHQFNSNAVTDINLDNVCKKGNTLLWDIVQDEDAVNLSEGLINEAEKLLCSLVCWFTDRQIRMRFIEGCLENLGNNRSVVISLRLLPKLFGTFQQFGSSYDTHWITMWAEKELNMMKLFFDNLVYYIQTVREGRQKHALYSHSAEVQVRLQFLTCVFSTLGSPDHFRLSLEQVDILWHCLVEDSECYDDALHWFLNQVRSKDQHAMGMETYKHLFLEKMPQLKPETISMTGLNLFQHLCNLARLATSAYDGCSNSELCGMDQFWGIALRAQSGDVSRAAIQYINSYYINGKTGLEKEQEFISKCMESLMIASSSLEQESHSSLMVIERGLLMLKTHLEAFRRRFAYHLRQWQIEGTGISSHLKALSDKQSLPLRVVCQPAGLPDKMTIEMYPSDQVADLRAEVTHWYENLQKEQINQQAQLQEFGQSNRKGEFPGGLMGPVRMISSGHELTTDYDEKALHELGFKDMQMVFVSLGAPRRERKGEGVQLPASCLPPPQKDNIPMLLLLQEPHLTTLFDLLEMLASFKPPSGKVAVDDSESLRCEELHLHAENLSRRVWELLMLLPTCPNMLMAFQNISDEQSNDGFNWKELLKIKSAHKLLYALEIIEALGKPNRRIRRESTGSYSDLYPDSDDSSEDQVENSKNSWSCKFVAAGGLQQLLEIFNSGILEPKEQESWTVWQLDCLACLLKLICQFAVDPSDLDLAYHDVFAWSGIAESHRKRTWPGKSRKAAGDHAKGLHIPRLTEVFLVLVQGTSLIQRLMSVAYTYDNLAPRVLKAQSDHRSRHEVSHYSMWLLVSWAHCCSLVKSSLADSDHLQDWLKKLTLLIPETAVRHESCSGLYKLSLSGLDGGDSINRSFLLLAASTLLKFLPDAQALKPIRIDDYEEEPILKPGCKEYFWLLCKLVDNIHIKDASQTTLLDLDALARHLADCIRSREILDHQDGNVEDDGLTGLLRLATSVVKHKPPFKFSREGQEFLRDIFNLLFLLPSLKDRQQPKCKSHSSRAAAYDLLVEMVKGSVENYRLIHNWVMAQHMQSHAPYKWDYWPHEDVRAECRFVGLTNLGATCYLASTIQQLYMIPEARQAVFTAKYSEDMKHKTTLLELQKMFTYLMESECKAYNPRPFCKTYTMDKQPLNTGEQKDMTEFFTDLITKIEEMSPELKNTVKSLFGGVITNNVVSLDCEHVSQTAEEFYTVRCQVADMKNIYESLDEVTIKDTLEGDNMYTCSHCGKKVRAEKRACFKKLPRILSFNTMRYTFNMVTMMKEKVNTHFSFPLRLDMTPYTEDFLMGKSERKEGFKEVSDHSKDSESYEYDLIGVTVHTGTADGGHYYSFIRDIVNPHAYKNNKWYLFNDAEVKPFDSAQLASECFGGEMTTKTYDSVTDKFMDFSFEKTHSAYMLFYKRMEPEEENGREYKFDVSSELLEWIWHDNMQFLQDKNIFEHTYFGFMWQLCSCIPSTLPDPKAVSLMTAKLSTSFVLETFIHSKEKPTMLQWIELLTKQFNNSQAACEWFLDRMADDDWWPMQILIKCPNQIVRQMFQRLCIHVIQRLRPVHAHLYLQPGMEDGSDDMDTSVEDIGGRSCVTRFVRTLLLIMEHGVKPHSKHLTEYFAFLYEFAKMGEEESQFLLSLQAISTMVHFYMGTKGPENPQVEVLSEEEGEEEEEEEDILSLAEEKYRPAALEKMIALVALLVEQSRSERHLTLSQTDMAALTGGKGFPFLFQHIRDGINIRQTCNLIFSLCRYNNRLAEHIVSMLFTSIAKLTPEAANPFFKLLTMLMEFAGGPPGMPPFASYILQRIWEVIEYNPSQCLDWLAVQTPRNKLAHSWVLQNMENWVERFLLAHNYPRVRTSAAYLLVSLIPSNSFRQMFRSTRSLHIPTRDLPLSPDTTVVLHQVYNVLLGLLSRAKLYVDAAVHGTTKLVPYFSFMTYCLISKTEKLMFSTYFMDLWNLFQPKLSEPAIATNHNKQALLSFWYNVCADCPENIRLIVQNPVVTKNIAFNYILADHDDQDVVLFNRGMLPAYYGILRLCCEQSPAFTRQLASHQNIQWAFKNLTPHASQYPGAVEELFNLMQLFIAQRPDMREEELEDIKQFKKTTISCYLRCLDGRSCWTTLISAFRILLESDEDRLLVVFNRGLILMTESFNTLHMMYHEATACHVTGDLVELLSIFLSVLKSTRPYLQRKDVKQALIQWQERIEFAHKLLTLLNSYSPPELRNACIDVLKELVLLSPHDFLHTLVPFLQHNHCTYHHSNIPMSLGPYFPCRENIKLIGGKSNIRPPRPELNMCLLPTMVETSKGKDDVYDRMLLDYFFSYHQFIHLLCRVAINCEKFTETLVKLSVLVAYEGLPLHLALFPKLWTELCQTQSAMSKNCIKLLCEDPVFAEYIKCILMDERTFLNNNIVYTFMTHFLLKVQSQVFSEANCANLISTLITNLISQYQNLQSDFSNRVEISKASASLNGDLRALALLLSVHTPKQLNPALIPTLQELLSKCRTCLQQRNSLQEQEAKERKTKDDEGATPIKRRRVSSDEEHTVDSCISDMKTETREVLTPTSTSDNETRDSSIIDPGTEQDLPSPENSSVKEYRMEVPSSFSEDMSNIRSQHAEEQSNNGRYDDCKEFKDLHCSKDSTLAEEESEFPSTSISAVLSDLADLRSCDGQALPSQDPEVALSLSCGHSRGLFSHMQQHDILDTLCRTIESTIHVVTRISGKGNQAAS

Cc1nc(CNC(=O)CCl)c2ccccn12.Cl
inactive: USP34 -0.0794 | USP36 -0.09 | USP38 -0.0607 | USP39 0.302 | USP4 -0.0724
